Measurements reported in the supplement of paper PMC11417369.
In all, about 25,000 sequences were measured (“ln(normalized median fluorescence intensity)”: median about 9.3, highest 2% from about 10 on). The list comes from a sample in which the highest values are over-represented; it also holds similar and randomly drawn sequences.

Tested on: PF3D7_0420300 AP2 domain 1 (GST-tagged)
Assay: gcPBM binding intensity (ln(normalized median fluorescence intensity)); higher = stronger DNA binding
Procedure, shortened: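 For binding intensity, the highest Masliner-normalised natural-log median intensity across replicate spots of either probe orientation was taken. Protein bound to the array was stained with Alexa488 anti-GST antibody and scanned at 488 nm. The protein, GST-tagged P. falciparum DNA-binding domains from E. coli at about 25 μg on average, had been applied for 1 h to an Agilent 4 × 180k array of primer-extended double-stranded 36-bp intergenic genomic probes and negative controls.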

| Sequence | gcPBM binding intensity (ln) |
| --- | --- |
| CAAACAAACGGACACACACACACACCCAAAAATGAT [CACACA_site5363] | 10.1 |
| AAAAAAAAAAAAAACACACACACAAATACAAATACA [CACACA_site414] | 10.1 |
| CACACCCACAGACACACACACACATATATAATATAT [CACACA_site594] | 10.2 |
| TATAATAAAATTTTTACACACTTTAAAAAAAAAAAA [CACACA_site524] | 9.06 |
| AAACTTGACGGACACACACACACATATATAAAAAAA [CACACA_site4577] | 10 |
| TTTAAAGTTTTATACACACACCAAAGTTATTCTAAT [CACACA_site6432] | 9.56 |
| TATATATATATATATGGTACAGTTTATGCCTTTTAA [XGTACX_site6695] | 9.14 |
| CGCACTAAAAAACACACACACACACCCATATATATA [CACACA_site4152] | 10.3 |
| TTAAGATAGCAAATATGTACACATTTGTAAAATAAA [XGTACX_site4837] | 9.25 |
| ATTATATTATATTATACATGCATAATATTATATAAA [TGCATGCA_site647] | 9.17 |
| AAAAAAAAAAAAAACACACATACATACATACATATA [CACACA_site4121] | 9.74 |
| TATACATACACATACACACATACACCCATACACATA [CACACA_site1746] | 9.93 |
| TATATATACACACACACATGCATGCCGATATATATA [TGCATGCA_site29] | 10.2 |
| AGAGTATATAAAGTAACACACAATAAAATAAAATAA [CACACA_site2328] | 9.82 |
| CATACATACAAACACACACACACACCCATATATATA [CACACA_site2918] | 10.4 |
| TATATAGTAATATATACACACACTTGTCTTGTAAAA [CACACA_site990] | 9.56 |
| ACAGAAAAAAGACACACACACATAATATACATACAT [CACACA_site6991] | 10.2 |
| ATACATATATATATATGTACATATATTTATATTTAT [XGTACX_site3155] | 9.21 |
| AAAAAAAAAAAATACACACAAACACAAATTAAATAA [CACACA_site3809] | 9.88 |
| TTAACAAATAGACACACACACACACGCAAAAAAAAA [CACACA_site6387] | 10.2 |
| TACATACAGAAACACACACACACATATATATATATA [CACACA_site2919] | 10 |
| ATTTTTGTAAATACATGTACATATATATGCATATCC [XGTACX_site6353] | 9.49 |
| TATACCTATAAATACACACACATATATAAATAAATA [CACACA_site6730] | 10 |

| Sequence | gcPBM binding intensity (ln) |
| --- | --- |
| ATGGACAAAAAATATATACACACGAGGAAACCAACA [CACACA_site3726] | 10.1 |
| AAAAAAAAAAAAAAATGTACATATATATATATATTA [XGTACX_site7330] | 8.98 |
| TGACATAATGTGTGTAGTACATATATCGTTATTTGA [XGTACX_site5152] | 9.46 |
| TTTCGATTAAAAATTGTACAATATAAGGAGCACACA [GTGCAC_negctrl_site476] | 9.31 |
| AAAAAAAATAGACACACACACATACACATAAATATA [CACACA_site7742] | 10.1 |
| TACAATGAAAAAATAACATGCAATTATATTTCTCTT [TGCATGCA_site833] | 9.17 |
| AAATAACACTAATGATGTACTCAACTATTTATAATT [XGTACX_site8183] | 9.47 |
| ATTATATAATTGTCTTCACACACACCGATATATATA [CACACA_site8883] | 9.93 |
| GTATAATAGAAACACACACACACACCCAAAAAAAAA [CACACA_site2010] | 10.3 |
| TATATATATAAATACACACACACCCTAAAAATATAT [CACACA_site4970] | 10.1 |
| TAAAAAATAAAAATTGCACACTAAAAAATTACGCAC [CACACA_site9129] | 9.48 |
| TTTAAAAAAATTCATGCACACGAAATAAAAAGCACC [CACACA_site8214] | 9.71 |
| AGTTAATGAATAGGCACACATATATCTGTATAAATA [CACACA_site4448] | 9.47 |
| TATAAATATACAAACACACATACAAACATATATATA [CACACA_site1120] | 9.91 |
| TACACAAGCAGACACACACACATATATATATATATA [CACACA_site1270] | 9.72 |
| GATAATTATGGACACACACACACACCCACAACTAAA [CACACA_site8824] | 10.3 |
| TCATTCATATGTTACACACACACACGCACATAAAAA [CACACA_site7514] | 10.3 |
| TGAGTATATAAATACACACACATATATATATTTTAA [CACACA_site5130] | 9.61 |
| AATATAAACAAACACACACACATATATATATATATT [CACACA_site5592] | 10.1 |
| AAAAAAAAAAAAAAAAGGGGGGGAGGGATTGAAAAA [CACACA_negctrl_site193] | 10 |
| ATAAATAAATAAAAGCGTACATATATATAAAATATA [XGTACX_site8107] | 9.39 |
| TATAATAGTTCATAGGTGCAATATAATAAATTTATA [GTGCAC_site9573] | 9.13 |
| CCCACAGACGGACACACACACACATATATATATATA [CACACA_site4352] | 10.1 |

| Sequence | gcPBM binding intensity (ln) |
| --- | --- |
| CACTAAAAGAAACACACACACACACCCATATATATA [CACACA_site4151] | 10.2 |
| AATAAAAAGAAACACACACACACACCCATATATATA [CACACA_site3589] | 10.2 |
| CATACACAGAAACACACACACATATATACATATATA [CACACA_site1094] | 10.1 |
| CTAGCAAATACATACACACACACACGGATACCTATA [CACACA_site7609] | 10.2 |
| ATCAAAAGAAAACACACACACATACATATATATATA [CACACA_site3795] | 10.1 |
| TATTTTAATTATAAATTTAAAAAAAAAAAGAAAAAA [CACACA_negctrl_site1674] | 9.01 |
| CATATATTATTATATGCACACATGAAAATATACAAA [CACACA_site2795] | 9.49 |
| AAGAGAAATGGGCACACACACACATATTATATATAT [CACACA_site1531] | 10.1 |
| AGAAATACAAAATAAATATAAGAAACAAAATATTTA [CACACA_negctrl_site780] | 9.42 |
| TTAAAATGTTGTAACGTGCACATTTTGTGGAAATCA [GTGCAC_site9559] | 9.07 |
| ATATTATTATTAGTTTCACACATTTAATGAAACTAA [CACACA_site5677] | 9.03 |
| AAGTAAAAAAATAGCACACACACAAAAACACAGACA [CACACA_site4839] | 10.2 |
| AAAAAAAAAAAAAACACACACACACCCATACACATA [CACACA_site2860] | 10.1 |
| ATAATACCCAAGCACACACACACACCGATATATATA [CACACA_site8344] | 10.4 |
| TAAATAAAAAGACACACACACATATTTATATTTATA [CACACA_site7135] | 10 |
| AAGTAATTTGTTGACACACACACACGCATACCTATA [CACACA_site7140] | 10.2 |
| TATAAACACCCATATAAACACACATACATACATACA [CACACA_site8791] | 9.58 |
| CATACAGATGGACACACACACACACCCACAGACAAA [CACACA_site4431] | 10.1 |
| AATATGTCTTAAAAAAGTACATAAATTTTAACTTCA [XGTACX_site6670] | 8.84 |
| TACATTTAAAAAAAAACACACATATATATATATATA [CACACA_site2535] | 8.99 |
| ACCTATTTCAAACACACACACACACTAACAAACATA [CACACA_site8233] | 10.3 |
| AAAAAGAAAAAACTTACACACATATATACAGACATG [CACACA_site550] | 9.93 |
| CAACAAAATAAACACACACACACAAACACAAAAAAA [CACACA_site5806] | 10.3 |

| Sequence | gcPBM binding intensity (ln) |
| --- | --- |
| ATTACATAACAATATACACACTATTGATTAAAGAGA [CACACA_site5602] | 9.56 |
| ATTTATTTATCAAATATTATCTTAAAAAAAAAAGAA [CACACA_negctrl_site1345] | 8.79 |
| CACATACACATACAAACACACATTATATATATATAT [CACACA_site8460] | 9.62 |
| TACATACACAAATACACACACAAATACATACACAAA [CACACA_site704] | 10.1 |
| AAAAAAAAAAAACACACACACACACCGAAATATATA [CACACA_site4261] | 10.2 |
| TTATACTTTGGGTGGTGTACTATATTATGCTTATAA [XGTACX_site1106] | 9.51 |
| ATATTATATATATACACACACACATGCATGCACATA [CACACA_site7917] | 10.1 |
| ACGTTTGATACACATAAAGTTTTCCTTTGAATGTAC [CACACA_negctrl_site106] | 9.26 |
| GTAACATACACATATACACACACACCGATATACATA [CACACA_site8278] | 10.2 |
| AGACAGCGCACAAACACACAAACACCCACCCACATA [CACACA_site451] | 10.2 |
| CTTACCAAAAGACACACACACACAAGATATATAAAT [CACACA_site6964] | 10.2 |
| ACCATACATACATACACACACACACGCATATTTATA [CACACA_site7386] | 10.4 |
| TTTTTTATAGTACATTACCAAAAAAAAAAAAAAAAA [GTGCAC_negctrl_site549] | 8.32 |
| ATAAAAAATATCACATAAAATAAAAAAAGAAAGGAT [XGTACX_negctrl_site294] | 9.62 |
| AATTTTATATATATATGTACATATTTATATGCTTAT [XGTACX_site8180] | 9.4 |
| AATACACGCAGACACACACACACACGCACATATATA [CACACA_site6447] | 10.3 |
| ATTAGTTTTATATATAGTACATATAATTTTGAAGGT [XGTACX_site7445] | 9.2 |
| AATATAAAAATATAAAAACACACGTAAAAAAATTTA [CACACA_site3399] | 9.73 |
| AAAAAAAAAAAAAACACACACACACCCACATATACA [CACACA_site2663] | 10.1 |
| AATATTAAAGAATAATGTACAAAATAAAAGCAAAGA [XGTACX_site3550] | 9.86 |
